Data reported in PubChem BioAssay AID1345085 (National Center for Advancing Translational Sciences (NCATS), 2018).
Results filed as inconclusive are left out. Calls of active or inactive are those of the source. Calls follow the shape of the dose curve; as a rule, active = well fitted cell-killing curve with a large enough effect; inconclusive = small, poorly fitted or top-dose-only effect, or effect the other way; inactive = no such curve, though single readings can be large or run the other way.

Test system: Hek293T
Test: Confirmatory qHTS for gynecologic anti-cancer compounds from libraries of approved drugs and bioactive compounds; also: nearly all actives have a fitted effect of over 55% in size
Settings: gynecologic cancer cell panel viability, ATPlite luminescence, 48 h; series mostly up to 57.6 µM
Procedure, shortened: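 1,000 cells/well; 16 h pre-incubation 37 C, 5% CO2; pin-transferred cpd in DMSO, 11 conc (1:3), 57.5 uM–0.977 nM; 48 h; ATPlite, 15 min RT; luminescence → IC50.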
Potency is read from the fitted curve at half-maximal effect.

SMILES	Potency
CN(C)C1CCN(C(=O)c2ccc(NC(=O)Nc3nc(N4CCOCC4)nc(N4CCOCC4)n3)cc2)CC1	0.485 µM (active)
O=C(/C=C/c1cccc(S(=O)(=O)Nc2ccccc2)c1)NO	1.88 µM (active)
Cc1ccc(C(=O)Nc2ccc(Oc3cc4cnn(C)c4cc3-c3cn[nH]c3)c(F)c2)c(=O)n1-c1ccc(F)cc1	1.93 µM (active)
CCN1CCN(Cc2ccc(Nc3ncc(F)c(-c4cc(F)c5nc(C)n(C(C)C)c5c4)n3)nc2)CC1	inactive
COc1ccc(-c2nc3ccc(C4=NNC(=O)CC4C)cc3[nH]2)cc1 (stereo unspecified)	2.17 µM (active)
Cc1cc(C2CCCCC2)n(O)c(=O)c1	11.1 µM (active)
COc1cc(N2CCC(N3CCN(C)CC3)CC2)ccc1Nc1ncnc(Nc2ccccc2S(=O)(=O)C(C)C)n1	21.7 µM (active)
CC[C@@]1(O)C(=O)OCc2c1cc1n(c2=O)Cc2cc3cc(O)ccc3nc2-1	0.385 µM (active)
Cc1cc(Nc2nc(N[C@@H](C)c3ccc(F)cc3)c(C#N)cc2F)n[nH]1	inactive
CCC1C(=O)N(C)c2cnc(Nc3ccc(C(=O)NC4CCN(C)CC4)cc3OC)nc2N1C1CCCC1 (stereo unspecified)	0.0193 µM (active)
CCc1cccc(CC)c1NC(=O)N1Cc2[nH]nc(NC(=O)c3ccc(N4CCN(C)CC4)cc3)c2C1	inactive
CS(=O)(=O)c1ccc(-c2cnc(N)c(C(=O)Nc3ccccc3)n2)cc1	inactive
Cc1nc(Nc2n[nH]c3c2CN(C(=O)NC(CN(C)C)c2ccccc2)C3(C)C)c2sccc2n1 (stereo unspecified)	9.68 µM (active)
Nc1ccccc1NC(=O)c1ccc(CNC(=O)OCc2cccnc2)cc1	inactive
CCN(CC)CCNC(=O)c1c(C)[nH]c(/C=C2\C(=O)Nc3ccc(F)cc32)c1C	31.6 µM (active)
Cc1ccc(C(=O)Nc2cccc(C(F)(F)F)c2)cc1-c1ccc2nc(NCCN3CCOCC3)ncc2c1	19.3 µM (active)
CCCC(Nc1nc(-c2ccc(NC(=O)NCC)c(OC)c2)ncc1C)c1cccnc1 (stereo unspecified)	inactive
CN(Cc1cnc2nc(N)nc(N)c2n1)c1ccc(C(=O)N[C@@H](CCC(=O)O)C(=O)O)cc1	0.109 µM (active)

SMILES	Potency
CCCCc1oc2ccccc2c1C(=O)c1cc(I)c(OCCN(CC)CC)c(I)c1	79.4 µM (active)
COc1cc2nccc(Oc3ccc(NC(=O)Nc4cc(C)on4)c(Cl)c3)c2cc1OC	inactive
CC(C)n1nc(-c2cc3cc(O)ccc3[nH]2)c2c(N)ncnc21	6.85 µM (active)
COc1cc(Nc2ncc3c(n2)-c2ccc(Cl)cc2C(c2c(F)cccc2OC)=NC3)ccc1C(=O)O	inactive
CCCCc1oc2ccc(NS(C)(=O)=O)cc2c1C(=O)c1ccc(OCCCN(CCCC)CCCC)cc1	27.3 µM (active)
CN(C)C(CCOc1cccc2ccccc12)c1ccccc1 (stereo unspecified)	inactive
Cc1ccc(C(=O)N(CCCN)C(c2nc3cc(Cl)ccc3c(=O)n2Cc2ccccc2)C(C)C)cc1 (stereo unspecified)	0.0061 µM (active)
NC(=O)Nc1cc(-c2cccc(F)c2)sc1C(=O)NC1CCCNC1 (stereo unspecified)	0.273 µM (active)
Nc1nccc(Oc2ccc(NC(=O)c3c[nH]cc(-c4ccc(F)cc4)c3=O)cc2F)c1Cl	13.7 µM (active)
Cc1ccccc1C(OCCN(C)C)c1ccccc1 (stereo unspecified)	inactive
COc1cc(N2CCC(N3CCN(C)CC3)CC2)ccc1Nc1ncc(Cl)c(Nc2ccccc2S(=O)(=O)C(C)C)n1	21.7 µM (active)
NCCOc1cc(C(=O)Nc2cc(OCCN)c3ccccc3n2)nc(C(=O)Nc2cc(OCCN)c3ccccc3n2)c1	inactive
NC(=O)c1cccc2cn(-c3ccc([C@@H]4CCCNC4)cc3)nc12	inactive
CO[C@@]12[C@H](COC(N)=O)C3=C(C(=O)C(C)=C(N)C3=O)N1C[C@@H]1N[C@@H]12	inactive
CC(=O)c1cnc2ccc(-c3cc(Cl)c(O)c(Cl)c3)nc2c1NC1CCC(CN(C)C)CC1 (stereo unspecified)	0.0352 µM (active)
CNC(=O)c1nn(C)c2c1C(C)(C)Cc1cnc(Nc3ccc(N4CCN(C)CC4)cc3)nc1-2	4.32 µM (active)
CC[C@@]1(O)C(=O)OCc2c1cc1n(c2=O)Cc2cc3c(CN(C)C)c(O)ccc3nc2-1	3.43 µM (active)
FC(F)(F)c1ccc(/C=C/c2nc(COc3ccc(CCCCn4ccnn4)cc3)co2)cc1	0.0193 µM (active)
